In PubChem BioAssay AID588330 (National Center for Advancing Translational Sciences (NCATS), 2011):
Inconclusive results are not listed. Values without a mark were called inactive. Active and inactive are the calls of the source. Calls follow the shape of the dose curve; as a rule, active = well fitted inhibition curve with a large enough effect; inconclusive = small, poorly fitted or top-dose-only effect; inactive = flat fitted curve, though single readings scatter.

Tested on: 6-phosphofructokinase (Trypanosoma brucei)
Test: Confirmatory Assay to Find Inhibitors of T. brucei phosphofructokinase: High ATP
Conditions: T. brucei PFK, Kinase-Glo luminescence; series mostly up to 57.5 µM; activity, negative = inhibition: at the top concentration
Source text: Various species of the protozoan family Trypanosomatidae are responsible for a range of serious human diseases in tropical and subtropical areas of the world. […] Many of the disorders caused by trypanosomatids are fatal if left untreated, but most currently used drugs are inefficient and toxic. […] Oxidative metabolism involving the mitochondrial tricarboxylic acid cycle and oxidative phosphorylation are repressed in these parasites, and recent RNA interference (RNAi) experiments have shown that even partial depletion of certain individual glycolytic enzymes can lead to the death of cultured parasites. One such glycolytic enzyme, phosphofructokinase (PFK), catalyzes the formation of fructose-1,6-bisphosphate (F1,6BP) and ADP from fructose-6-phosphate (F6P) and ATP, and in many metabolic circumstances makes an important contribution to the control of flux through the glycolytic pathway. As a specific glycolytic target, PFK is particularly attractive as it catalyzes the first irreversible step in glycolysis, and structural and kinetic studies have shown very substantial and essential differences from corresponding host enzymes, allowing for the discovery of parasite-selective inhibitors. A luminescent secondary assay was also performed that used luciferase-based nucleotide detection ([…]) similar to the qHTS, but that alternatively used saturating concentrations (10x Km concentrations) of ATP or F6P to determine if inhibitor potencies were shifted due to particular substrate competition. […] NIH Molecular Libraries Probe Production Network [MLPCN] NIH Chemical Genomics Center [NCGC] Grant: 1 R03 MH092153-01 PI Name: Malcolm Walkinshaw, University of Edinburgh
Substrate buffer was dispensed into white, solid 1536-well plates at 3 uL/well in 0.1M triethanolamine (TEA) buffer, pH 8.0, containing final concentrations of 5 mM MgCl2 and 0.01% Tween20. Standard substrate buffer contained 0.5mM fructose-6-phosphate (F6P) and 0.1mM ATP, high ATP substrate buffer contained 0.5mM fructose-6-phosphate (F6P) and 1mM ATP, high F6P substrate buffer contained 5mM fructose-6-phosphate (F6P) and 0.1mM ATP, and high ATP/F6P buffer contained 5mM fructose-6-phosphate (F6P) and 1mM ATP. Then, 23nl of compounds or DMSO were delivered to each well using a pin tool. One uL of T. brucei PFK (0.1M TEA, 0.01% Tween20, 0.1% bovine serum albumin (BSA) and 1.25nM PFK, final concentrations) was then dispensed, and plates were incubated at room temperature for 45 min. The luminescent detection reagent, Kinase-Glo Plus (Promega), was then added at 2ul/well and incubated for ten minutes at room temperature. The plates were measured on a ViewLux plate reader for luminescent signal using a clear filter with a one second exposure. The %Activity was determined from the corrected luminescence values. 1x (1.25nM) and 0x PFK enzyme controls (untreated) were included to normalize %Activity of identified inhibitors; 0x enzyme values corresponded to 100%Activity (full inhibition), while 1x PFK enzyme values were used to normalize 0% Activity (no inhibition).

SMILES	activity, negative = inhibition	Potency
COc1ccc(CC(=O)Nc2ccc(S(=O)(=O)Nc3cc(C)on3)cc2)cc1OC	4.22%	–
Cc1cc(NS(=O)(=O)c2ccc(NC(=O)Cc3ccc(Cl)c(Cl)c3)cc2)n(C)n1	–	1.83 µM (active)
Cc1cc(NC(=O)c2ccc(NC(=O)Cc3ccc(Cl)c(Cl)c3)cc2)no1	-7.03%	–
Cc1cc(NS(=O)(=O)c2ccc(NC(=O)Cc3ccc(C)c(C)c3)cc2)no1	–	18.3 µM (active)
Cc1cc(NS(=O)(=O)c2ccc(NC(=O)Cc3ccc(Cl)c(Cl)c3)cc2)on1	–	0.517 µM (active)
Cc1cc(NS(=O)(=O)c2ccc(NC(=O)Cc3ccc(Cl)c(Cl)c3)cc2)no1	–	0.517 µM (active)
O=C(Cc1ccc(Cl)c(Cl)c1)Nc1ccc(S(=O)(=O)Nc2cccc(O)c2)cc1	–	2.91 µM (active)
Cc1cc(NS(=O)(=O)c2ccc(N(C)C(=O)Cc3ccc(Cl)c(Cl)c3)cc2)no1	–	1.3 µM (active)
Cc1cc(NS(=O)(=O)Cc2ccc(NC(=O)Cc3ccc(Cl)c(Cl)c3)cc2)no1	–	4.11 µM (active)
Cc1cc(NS(=O)(=O)c2ccc(NC(=O)Cc3ccc(Cl)cc3Cl)cc2)no1	–	6.51 µM (active)
CN(C)c1cccc(NS(=O)(=O)c2ccc(NC(=O)Cc3ccc(Cl)c(Cl)c3)cc2)c1	–	23.1 µM (active)
O=C(Cc1ccc(Cl)c(Cl)c1)Nc1ccc(S(=O)(=O)Nc2cccc(C(=O)O)c2)cc1	–	1.03 µM (active)
Cc1cc(NC(=O)c2csc(NC(=O)Cc3ccc(Cl)c(Cl)c3)n2)no1	-29.8%	–
O=C(Cc1ccc(Cl)c(Cl)c1)Nc1ccc(S(=O)(=O)O)cc1	–	1.03 µM (active)
Cc1cc(N(C)S(=O)(=O)c2ccc(NC(=O)Cc3ccc(Cl)c(Cl)c3)cc2)no1	–	3.26 µM (active)
O=C(Cc1ccc(Cl)c(Cl)c1)Nc1ccc(S(=O)(=O)Nc2ccc(C(=O)O)cc2)cc1	–	0.919 µM (active)
Cc1cc(NS(=O)(=O)c2ccc(NC(=O)Cc3ccc(Cl)c(F)c3)cc2)no1	–	1.03 µM (active)

SMILES	activity, negative = inhibition	Potency
Cc1cc(NS(=O)(=O)c2cccc(NC(=O)Cc3ccc(Cl)c(Cl)c3)c2)no1	–	18.3 µM (active)
Cc1cc(NS(=O)(=O)c2ccc(NC(=O)Cc3cccc(Cl)c3)cc2)no1	–	6.51 µM (active)
O=C(Cc1ccc(Cl)c(Cl)c1)Nc1ccc(S(=O)(=O)Nc2ccccc2)cc1	–	13 µM (active)
Cc1cc(NS(=O)(=O)c2ccc(NC(=O)Cc3ccc4ccccc4c3)cc2)no1	–	5.8 µM (active)
Cc1cc(NS(=O)(=O)c2ccc(NC(=O)Cc3ccc(Cl)c(C(F)(F)F)c3)cc2)no1	–	0.919 µM (active)
O=C(Cc1ccc(Cl)c(Cl)c1)Nc1ccc(S(=O)(=O)Nc2ccn[nH]2)cc1	–	0.73 µM (active)
Cc1cc(N[S+](=O)([O-])c2ccc3cc(NC(=O)Cc4ccc(Cl)c(Cl)c4)ccc3c2)no1	–	6.51 µM (active)
Cc1cc(N[S+](=O)([O-])c2ccc(NC(=O)Cc3ccc(Cl)nc3)cc2)no1	–	18.3 µM (active)
Cc1cc(NS(=O)(=O)c2ccc(NCCc3ccc(Cl)c(Cl)c3)cc2)no1	–	16.3 µM (active)
Cc1cc(NS(=O)(=O)c2ccc(NC(=O)Cc3ccc(C)c(F)c3)cc2)no1	–	8.19 µM (active)
Cc1cc(NS(=O)(=O)c2ccc(NC(=O)Cc3ccc(Cl)cc3)cc2)no1	–	2.91 µM (active)
CCOC(=O)c1cccc(NS(=O)(=O)c2ccc(NC(=O)Cc3ccc(Cl)c(Cl)c3)cc2)c1	-7.44%	–
O=C(Cc1ccc(Cl)c(Cl)c1)Nc1ccc(S(=O)(=O)Nc2ccon2)cc1	–	0.326 µM (active)
Cc1cc(NS(=O)(=O)c2ccc(C(=O)NCc3ccc(Cl)c(Cl)c3)cc2)no1	–	4.61 µM (active)
COc1ccc(CC(=O)Nc2ccc(S(=O)(=O)Nc3cc(C)on3)cc2)cc1C	-20.3%	–
O=C(Cc1ccc(Cl)c(Cl)c1)Nc1ccc(S(=O)(=O)Nc2cncnc2)cc1	–	1.3 µM (active)
Cc1cc(NS(=O)(=O)c2ccc(NC(=O)CCc3ccc(Cl)c(Cl)c3)cc2)no1	–	16.3 µM (active)
